Compounds with a hit are over-represented: about 4.5% of the library has one in this group of screens.
Jurkat NFkB inh – lowers PMA/ionomycin-induced NF-kB signal in Jurkat cells; PMA/ionomycin-induced NF-kB luciferase reporter, luminescence; inhibition, % at 4 µM; actives 0.53% (n = 330,000); in the data active = inhibition above about 50%
697 NFkB inh – inhibitors of the PMA/ionomycin-induced NF-kB reporter in 697 B cells; actives 0.33% (n = 330,000); 697 B-cell NF-kB luciferase reporter, 16 h; inhibition, % at 4 µM; in the data active = inhibition above about 35%
Mdm2 MdmX PPI – disrupts the human Mdm2-MdmX interaction; SaOS-2 split-luciferase Mdm2/MdmX complementation, luminescence; inhibition, % at 8 µM; actives 3% (n = 330,000);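 active = inhibition of at least 50% at 8 µM in the primary screen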
Target sequence (O15151 whole entry, looked up): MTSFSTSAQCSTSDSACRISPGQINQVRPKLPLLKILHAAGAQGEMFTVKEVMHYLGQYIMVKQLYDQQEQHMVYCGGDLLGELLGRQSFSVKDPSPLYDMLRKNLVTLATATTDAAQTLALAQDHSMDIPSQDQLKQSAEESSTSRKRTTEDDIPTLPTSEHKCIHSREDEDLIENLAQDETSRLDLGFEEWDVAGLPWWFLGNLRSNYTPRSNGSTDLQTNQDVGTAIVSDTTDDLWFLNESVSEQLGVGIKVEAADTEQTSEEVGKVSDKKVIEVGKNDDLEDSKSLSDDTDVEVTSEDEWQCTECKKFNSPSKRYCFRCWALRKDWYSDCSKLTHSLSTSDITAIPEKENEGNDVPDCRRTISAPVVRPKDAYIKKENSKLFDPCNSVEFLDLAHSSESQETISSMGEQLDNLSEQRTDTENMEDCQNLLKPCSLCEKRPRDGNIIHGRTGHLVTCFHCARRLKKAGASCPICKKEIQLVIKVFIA
Target sequence (Q00987 whole entry, looked up): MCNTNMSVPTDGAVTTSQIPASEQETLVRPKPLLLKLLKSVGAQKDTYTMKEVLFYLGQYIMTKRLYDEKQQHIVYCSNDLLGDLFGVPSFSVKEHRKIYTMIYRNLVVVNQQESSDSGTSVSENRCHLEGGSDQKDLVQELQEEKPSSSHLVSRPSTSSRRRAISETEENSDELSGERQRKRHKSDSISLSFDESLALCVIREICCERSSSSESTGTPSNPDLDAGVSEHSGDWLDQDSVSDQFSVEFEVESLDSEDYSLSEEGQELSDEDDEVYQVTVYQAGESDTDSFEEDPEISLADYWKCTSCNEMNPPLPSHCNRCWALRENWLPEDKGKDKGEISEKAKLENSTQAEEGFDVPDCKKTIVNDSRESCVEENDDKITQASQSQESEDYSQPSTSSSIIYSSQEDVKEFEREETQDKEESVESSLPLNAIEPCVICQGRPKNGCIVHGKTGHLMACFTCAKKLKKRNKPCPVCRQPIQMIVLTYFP
Gli-Sufu antag – Gli-Sufu pathway antagonism. Sufu-KO-LIGHT fibroblasts, Gli luciferase reporter luminescence. actives 0.74% (n = 340,000). inhibition, % at 5 µM;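 active = inhibition above about 55%, limit read from the data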
CSC inhib – blocks cancer stem cells; inhibition, % at 7.5 µM; AID 2717; actives 1.1% (n = 300,000); cancer stem cell-like cells viability, luminescence; in the data active = inhibition above about 75%; tested in HMLE shEcad cells
Beta cell apopt – beta cell apoptosis inhibition. actives 0.8% (n = 300,000). protection from apoptosis, % (no concentration beside the values). INS-1E cytokine-induced death, ATP luminescence, 48 h; percent of positive-control rescue, neutral wells zero. AID 435005;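 active = Every replicate reaches about 75%, or at least half do and their mean reaches it too, limit read from the data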;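 note: higher means more ATP so stronger rescue from cytokine killing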
Mdm2-MdmX conf – human Mdm2/MdmX binding inhibition, confirmed; shares compounds with Mdm2 MdmX PPI; luminescent assay; inhibition, % at 8 µM; actives 55% (n = 10,000); in the data active = inhibition above about 40%
Full FLuc ctr – inhibits full-length luciferase, flagging false Mdm2/MdmX hits | shares compounds with Mdm2 MdmX PPI | SaOS-2 full-length luciferase counterscreen, luminescence | inhibition, % at 8 µM | actives 77% (n = 6,200) | AID 504607;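 active = mean inhibition at 8 µM reaching about 37%, which flags the compound as non-specific, limit read from the data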;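 note: p53-null SaOS-2 cells with luciferase driven by a doxycycline-inducible promoter; compound on cells about two nights before reading with doxycycline added after day one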
Numbers stand for hits.

COC(=O)[C@@]1(Cc2ccccc2)[C@H]2C(=O)N(C)C(=O)[C@H]2[C@H]2CN=C(SC)N21 was read as 697 NFkB inh inactive, Mdm2 MdmX PPI inactive and Gli-Sufu antag inactive.
Cc1ccc(C(CNS(=O)(=O)c2ccc(Cl)cc2)N2CCN(C)CC2)cc1 (stereo not drawn) was read as Jurkat NFkB inh inactive, 697 NFkB inh inactive, Mdm2 MdmX PPI inactive, Gli-Sufu antag inactive and Beta cell apopt inactive.
Screening CN1C[C@@H]2[C@@H]3C(=O)N(C)C(=O)[C@@H]3[C@](C)(C1=O)N2C(=O)c1ccc(C(F)(F)F)cc1 returned Gli-Sufu antag inactive.
`CCCOc1cc(N)ccc1C(=O)OCCN(CC)CC` gave Jurkat NFkB inh inactive, 697 NFkB inh inactive, Mdm2 MdmX PPI inactive, Gli-Sufu antag inactive and CSC inhib inactive.
For Cc1ccc(C(=O)N/N=C\c2ccccc2[N+](=O)[O-])cn1 the results were Gli-Sufu antag inactive.
N#Cc1nc(COc2ccccc2)oc1NCCCn1ccnc1 was read as Jurkat NFkB inh inactive, 697 NFkB inh inactive, Mdm2 MdmX PPI inactive, Gli-Sufu antag inactive, CSC inhib inactive and Beta cell apopt inactive.
Screening COc1cc(/C=C/C(=O)c2ccc(NS(=O)(=O)c3ccc(C)cc3)cc2)ccc1OC(F)F returned Jurkat NFkB inh inactive, 697 NFkB inh inactive, Mdm2 MdmX PPI 92, Gli-Sufu antag inactive, CSC inhib inactive, Mdm2-MdmX conf 42 and Full FLuc ctr 62.
For CC(=O)NC(c1ccco1)c1cc(Cl)c2ccccc2c1O (stereo not drawn) the results were Jurkat NFkB inh inactive, 697 NFkB inh inactive, Mdm2 MdmX PPI inactive, Gli-Sufu antag inactive, CSC inhib inactive and Beta cell apopt inactive.
`CC1CCCN(CCCOc2ccccc2-c2ccccc2)C1` (stereo not drawn) gave Gli-Sufu antag inactive.
`COc1ccc(Cl)cc1NC(=O)c1nnn(CC(=O)Nc2cc(C)cc(C)c2)c1N` gave Jurkat NFkB inh inactive, 697 NFkB inh inactive, Mdm2 MdmX PPI 94.0, Gli-Sufu antag inactive, CSC inhib inactive, Mdm2-MdmX conf 57.0 and Full FLuc ctr 55.2.
Screening Cc1cc([N+](=O)[O-])cc(/C=N\NC(=O)C2COc3ccccc3O2)c1O (stereo not drawn) returned Jurkat NFkB inh inactive, 697 NFkB inh inactive, Mdm2 MdmX PPI 51.6, Gli-Sufu antag inactive, CSC inhib inactive, Beta cell apopt inactive, Mdm2-MdmX conf 40.5 and Full FLuc ctr inactive.
Screening C/C(=N\NC(=O)c1ccc(Cl)c(Cl)c1)c1ccc(Br)s1 returned Jurkat NFkB inh inactive, 697 NFkB inh inactive, Mdm2 MdmX PPI 68.3, Gli-Sufu antag inactive, CSC inhib inactive, Beta cell apopt inactive, Mdm2-MdmX conf 55.2 and Full FLuc ctr 46.8.
Screening CCCCN(CCCC)S(=O)(=O)c1ccc(C(=O)Nc2nnc(COC)o2)cc1 returned Jurkat NFkB inh inactive, 697 NFkB inh inactive, Mdm2 MdmX PPI 59, Gli-Sufu antag inactive, CSC inhib inactive, Beta cell apopt inactive and Mdm2-MdmX conf inactive.
Screening O=C1c2cccc3cccc(c23)C(=O)N1c1ccccn1 returned Jurkat NFkB inh inactive, 697 NFkB inh inactive, Mdm2 MdmX PPI inactive, Gli-Sufu antag inactive, CSC inhib inactive and Beta cell apopt inactive.
Screening O=c1oc2ccccc2cc1-c1cn2ccccc2n1 returned Jurkat NFkB inh inactive, 697 NFkB inh inactive, Mdm2 MdmX PPI 76.1, Gli-Sufu antag inactive, CSC inhib inactive, Beta cell apopt inactive, Mdm2-MdmX conf 62.1 and Full FLuc ctr 72.0.
`CCOc1ccc2nc(COC(=O)c3ccncc3)c(C(=O)c3ccccc3)[n+]([O-])c2c1` gave Jurkat NFkB inh inactive, 697 NFkB inh inactive, Mdm2 MdmX PPI inactive, Gli-Sufu antag inactive, CSC inhib inactive and Beta cell apopt inactive.
Screening CSc1c(CC(=O)Nc2ccccc2)n(C)c2ccccc12 returned Jurkat NFkB inh inactive, 697 NFkB inh inactive, Mdm2 MdmX PPI 50.3, Gli-Sufu antag inactive, CSC inhib inactive and Mdm2-MdmX conf inactive.
Screening CN(C)c1ccc(-c2sc(Nc3ccccc3)n[n+]2-c2ccc(F)cc2)cc1 returned Jurkat NFkB inh inactive, 697 NFkB inh inactive, Mdm2 MdmX PPI inactive, Gli-Sufu antag inactive, CSC inhib inactive and Beta cell apopt inactive.
C=CCn1c(SCC(=O)c2[nH]c(C)c(C(=O)OCC)c2C)nc2scc(-c3ccccc3)c2c1=O was read as Jurkat NFkB inh inactive, 697 NFkB inh inactive, Mdm2 MdmX PPI 95, Gli-Sufu antag inactive, CSC inhib inactive, Beta cell apopt inactive, Mdm2-MdmX conf 60 and Full FLuc ctr 46.
For COc1cccc(CN2CCN(Cc3ccc4c(NC(C)=O)cccc4n3)CC2CCO)c1 (stereo not drawn) the results were Jurkat NFkB inh inactive, 697 NFkB inh inactive, Mdm2 MdmX PPI inactive, Gli-Sufu antag inactive, CSC inhib inactive and Beta cell apopt inactive.
For COC(=O)c1ccc(C(c2c(C)n(C)n(-c3ccccc3)c2=O)c2c(C)n(C)n(-c3ccccc3)c2=O)cc1 the results were Jurkat NFkB inh inactive, 697 NFkB inh inactive, Mdm2 MdmX PPI inactive, Gli-Sufu antag inactive, CSC inhib inactive and Beta cell apopt inactive.
Screening COc1cccc(CNC(=O)CCS(=O)(=O)c2ccc3c(c2)oc(=O)n3C)c1 returned Jurkat NFkB inh inactive, 697 NFkB inh inactive, Mdm2 MdmX PPI inactive, Gli-Sufu antag inactive, CSC inhib inactive and Beta cell apopt inactive.
`CC(C)c1cc(C(C)C)c(S(=O)(=O)N2c3ccccc3[C@@]3(Br)C[C@H]4C(=O)N[C@@H](Cc5ccccc5)C(=O)N4[C@@H]23)c(C(C)C)c1` gave Jurkat NFkB inh inactive, 697 NFkB inh inactive, Mdm2 MdmX PPI 59, Gli-Sufu antag inactive, CSC inhib inactive, Mdm2-MdmX conf inactive and Full FLuc ctr 106.
O=C(Nc1nc2cc3c(cc2s1)OCCO3)c1ccco1 was read as Jurkat NFkB inh inactive, 697 NFkB inh inactive, Mdm2 MdmX PPI 70.7, Gli-Sufu antag inactive, CSC inhib inactive, Beta cell apopt inactive, Mdm2-MdmX conf 68.3 and Full FLuc ctr 74.2.
For CC1(C)Oc2ccc3ccc(=O)oc3c2-c2cn[nH]c21 the results were Jurkat NFkB inh inactive, 697 NFkB inh inactive, Mdm2 MdmX PPI 60, Gli-Sufu antag inactive, CSC inhib inactive, Beta cell apopt inactive and Mdm2-MdmX conf inactive.
`Cn1c(Oc2ccc(Cl)cc2)c(C=O)c2ccccc21` gave Jurkat NFkB inh inactive, 697 NFkB inh inactive, Mdm2 MdmX PPI 50, Gli-Sufu antag inactive, CSC inhib inactive, Beta cell apopt inactive, Mdm2-MdmX conf 41 and Full FLuc ctr inactive.
Screening CCN(CC)S(=O)(=O)c1ccc(NC(=O)c2cccs2)cc1 returned Jurkat NFkB inh inactive, 697 NFkB inh inactive, Mdm2 MdmX PPI inactive, Gli-Sufu antag inactive, CSC inhib inactive and Beta cell apopt inactive.
CCOC(=O)c1c(S(=O)(=O)N(C)C2CCCCC2)c(C)n(C)c1C was read as Jurkat NFkB inh inactive, 697 NFkB inh inactive, Mdm2 MdmX PPI inactive, Gli-Sufu antag inactive and CSC inhib inactive.

Bioassay records as filed in PubChem.
